Measurements as given in the supplement of paper PMC3334620.
Over roughly 33,000 sequences, “E-score (-0.5 to 0.5)” has its median near -0.016; the highest 2% begin near 0.3. This excerpt belongs to a sample that is enriched for the highest values.

target: T1, Yer184c (UniProt P39961); assay: PBM E-score (8-mer binding enrichment) (E-score (-0.5 to 0.5)); higher = stronger / more preferred TF binding; settings: protein concentration: 100 nM; construct: GST-full length
T1 sequence: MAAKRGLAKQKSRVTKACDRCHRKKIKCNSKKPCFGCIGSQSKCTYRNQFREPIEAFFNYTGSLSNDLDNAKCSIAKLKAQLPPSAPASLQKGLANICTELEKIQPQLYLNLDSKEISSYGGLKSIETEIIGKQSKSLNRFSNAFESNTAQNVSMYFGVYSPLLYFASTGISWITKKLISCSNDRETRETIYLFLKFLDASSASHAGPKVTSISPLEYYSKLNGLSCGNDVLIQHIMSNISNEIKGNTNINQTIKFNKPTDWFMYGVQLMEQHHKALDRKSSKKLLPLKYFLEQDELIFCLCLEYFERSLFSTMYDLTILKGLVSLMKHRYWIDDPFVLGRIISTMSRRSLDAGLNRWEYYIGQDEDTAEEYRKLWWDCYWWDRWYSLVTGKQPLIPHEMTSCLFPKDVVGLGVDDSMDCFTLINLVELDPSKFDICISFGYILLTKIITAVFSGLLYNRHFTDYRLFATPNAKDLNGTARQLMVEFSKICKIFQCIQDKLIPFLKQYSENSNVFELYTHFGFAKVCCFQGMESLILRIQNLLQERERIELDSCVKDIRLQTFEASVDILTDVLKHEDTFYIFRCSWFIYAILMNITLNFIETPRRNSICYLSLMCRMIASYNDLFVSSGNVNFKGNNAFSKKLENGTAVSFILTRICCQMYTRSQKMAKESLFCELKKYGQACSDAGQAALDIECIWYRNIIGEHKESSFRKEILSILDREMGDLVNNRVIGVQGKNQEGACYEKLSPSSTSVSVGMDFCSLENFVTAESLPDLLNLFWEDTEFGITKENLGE
Description: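 Universal 'all 10-mer' protein binding microarrays (Agilent AMADID 015681) probed with GST-tagged S. cerevisiae TFs (full-length or DBD) made by in vitro transcription/translation (PURExpress), about 100-200 nM. Bound TF was detected with fluorescent anti-GST. Each ungapped 8-mer (which stands for itself and its reverse complement) is scored by the PBM enrichment score (E-score), a modified Wilcoxon-Mann-Whitney statistic from -0.5 to +0.5, computed with the Universal PBM Analysis Suite. Scale: above 0.35 generally sequence-specific binding.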

Which “PBM E-score” value does the source give for ATGTCCGC here?
Its value is -0.0241.

Which “PBM E-score” value does the source give for GCCGCGAA here?
Its value is -0.0654.

With CCATAACC as the sequence, how does the “PBM E-score” value read?
Its value is -0.184.

For CAACGGAG, which “PBM E-score” value is on record?
The value was 0.0267.

For GAAGAGTA, which “PBM E-score” value is on record?
Its value is 0.113.

Which “PBM E-score” value does the source give for CCTAATGC here?
The value was -0.233.

Which “PBM E-score” value does the source give for AGGCGATG here?
Its value is -0.0512.

With GAGCCCGA as the sequence, how does the “PBM E-score” value read?
Its value is 0.0143.

CGAACCCA was tested. Which “PBM E-score” value did it give?
Its value is -0.0147.

With GTCGGACA as the sequence, how does the “PBM E-score” value read?
Its value is 0.193.

With CGCGGAGA as the sequence, how does the “PBM E-score” value read?
The value was 0.308.

For GTCGGGAA, which “PBM E-score” value is on record?
The value was 0.0333.

Which “PBM E-score” value does the source give for GGTCCGTA here?
Its value is 0.178.

How did the “PBM E-score” value turn out when AGGCCGGA was run?
Its value is 0.247.

GCTCGGCA was tested. Which “PBM E-score” value did it give?
The value was 0.288.

CATTCCGC was tested. Which “PBM E-score” value did it give?
Its value is -0.0761.

For GGCCGGGA, which “PBM E-score” value is on record?
Its value is 0.292.

With AGCATATG as the sequence, how does the “PBM E-score” value read?
The value was -0.242.

For GCCCGGGA, which “PBM E-score” value is on record?
Its value is 0.282.

With AGAGTGAG as the sequence, how does the “PBM E-score” value read?
The value was -0.128.

For ACACGGAA, which “PBM E-score” value is on record?
The value was 0.295.

With ATGAAACA as the sequence, how does the “PBM E-score” value read?
The value was 0.02.

Which “PBM E-score” value does the source give for CCCTTTGA here?
The value was -0.266.

For ACTTCCGG, which “PBM E-score” value is on record?
Its value is 0.335.

ATTCCGAG was tested. Which “PBM E-score” value did it give?
The value was 0.353.

With CGGCCACA as the sequence, how does the “PBM E-score” value read?
Its value is 0.194.

For ACCTCCGT, which “PBM E-score” value is on record?
Its value is 0.107.

How did the “PBM E-score” value turn out when CCGGATGC was run?
The value was 0.331.

For ATCTCCGG, which “PBM E-score” value is on record?
The value was 0.435.

AACGGCCG was tested. Which “PBM E-score” value did it give?
The value was 0.3.

How did the “PBM E-score” value turn out when CAGCCGGG was run?
Its value is 0.127.

CGCCGGAA was tested. Which “PBM E-score” value did it give?
The value was 0.368.

GGAAATAA was tested. Which “PBM E-score” value did it give?
The value was 0.319.

For CCGACTGA, which “PBM E-score” value is on record?
The value was 0.00051.

How did the “PBM E-score” value turn out when ACCGGCCA was run?
Its value is 0.173.

ATGTTCCG was tested. Which “PBM E-score” value did it give?
Its value is 0.347.

How did the “PBM E-score” value turn out when TCGAGACA was run?
The value was -0.0512.

How did the “PBM E-score” value turn out when AGGGAACC was run?
The value was -0.101.

For GACGGACA, which “PBM E-score” value is on record?
Its value is 0.121.

For GTTGGAGA, which “PBM E-score” value is on record?
Its value is 0.0278.

CAATTCCC was tested. Which “PBM E-score” value did it give?
The value was 0.178.

With AAGACCAA as the sequence, how does the “PBM E-score” value read?
Its value is 0.052.

Which “PBM E-score” value does the source give for ACTCGATA here?
Its value is 0.0187.

TCGGTTCA was tested. Which “PBM E-score” value did it give?
The value was 0.148.

How did the “PBM E-score” value turn out when CTAGAAAG was run?
The value was -0.0631.

Which “PBM E-score” value does the source give for CCGGGCCA here?
Its value is 0.14.

For CGTTCAGA, which “PBM E-score” value is on record?
Its value is -0.0522.

Which “PBM E-score” value does the source give for AATCCGCT here?
Its value is -0.0489.

How did the “PBM E-score” value turn out when CCCACAGA was run?
The value was -0.227.

Which “PBM E-score” value does the source give for GGCGGAAC here?
The value was 0.199.

How did the “PBM E-score” value turn out when AATCCGCA was run?
Its value is 0.101.

How did the “PBM E-score” value turn out when GGACCGAC was run?
The value was 0.12.

For AACATCAA, which “PBM E-score” value is on record?
The value was 0.156.

GCCGGTGA was tested. Which “PBM E-score” value did it give?
Its value is 0.235.

For ATGTCCGA, which “PBM E-score” value is on record?
Its value is 0.231.

CGGCGAAA was tested. Which “PBM E-score” value did it give?
The value was 0.35.

With AACTAGTG as the sequence, how does the “PBM E-score” value read?
The value was -0.0163.

For AAGCAGAC, which “PBM E-score” value is on record?
Its value is -0.195.

For GATTCGGC, which “PBM E-score” value is on record?
The value was 0.364.

ACCGGAGG was tested. Which “PBM E-score” value did it give?
The value was 0.144.

For CAGCTTCG, which “PBM E-score” value is on record?
The value was -0.0525.

With ATTGTTTC as the sequence, how does the “PBM E-score” value read?
The value was 0.324.

How did the “PBM E-score” value turn out when AGCCGAAT was run?
The value was 0.392.

How did the “PBM E-score” value turn out when GCGGCTGA was run?
Its value is -0.0974.

With AAATGCTT as the sequence, how does the “PBM E-score” value read?
The value was 0.0617.

Which “PBM E-score” value does the source give for GAACGGAA here?
The value was 0.267.

For GGGATAAA, which “PBM E-score” value is on record?
The value was 0.195.

For AAGGCCGA, which “PBM E-score” value is on record?
Its value is 0.338.

Which “PBM E-score” value does the source give for ATTTTTAA here?
The value was 0.333.

With CGCGGCGC as the sequence, how does the “PBM E-score” value read?
The value was 0.259.

For GGGCGGTA, which “PBM E-score” value is on record?
Its value is -0.0752.

Which “PBM E-score” value does the source give for ATTTCTTA here?
Its value is 0.216.

ACGCGGAG was tested. Which “PBM E-score” value did it give?
Its value is 0.143.

For CCGGCTCG, which “PBM E-score” value is on record?
The value was 0.339.

How did the “PBM E-score” value turn out when CTTGACAA was run?
Its value is 0.152.

How did the “PBM E-score” value turn out when GGGAACCA was run?
Its value is -0.222.

For TATTCGCA, which “PBM E-score” value is on record?
The value was 0.0122.

With CGGAGCGA as the sequence, how does the “PBM E-score” value read?
The value was 0.332.

How did the “PBM E-score” value turn out when AGAATGCT was run?
The value was -0.168.

How did the “PBM E-score” value turn out when AATAACGA was run?
Its value is 0.068.

How did the “PBM E-score” value turn out when ATGCACCC was run?
Its value is -0.147.

For ATTTTCGA, which “PBM E-score” value is on record?
The value was 0.121.

How did the “PBM E-score” value turn out when GATTTGTA was run?
The value was 0.103.

For CCGGGCCG, which “PBM E-score” value is on record?
Its value is 0.429.

Which “PBM E-score” value does the source give for CTGCCGGA here?
The value was 0.349.

With GTATCTTA as the sequence, how does the “PBM E-score” value read?
Its value is 0.197.
